Assay results as given in PubChem BioAssay (NCI).
Compounds without any hit were thinned out: in the full panel of roughly 79,000, 15% have a hit. Calls of active or inactive are those of the source. No stated cut-off is given here; in the data, active means growth inhibition above about 70%; inactive means the rest.

What was measured:
[1] = NCI Yeast Anticancer Drug Screen. Data for the rad52 strain (AID 147);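 further: 0% = growth of vehicle-treated control cultures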; details: S. cerevisiae rad52 mutant growth inhibition, hits give high values
How it was run: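 Inhibition of yeast growth, referenced to vehicle controls, was the measured output for a strain with defective DNA damage repair.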

[2] = NCI Yeast Anticancer Drug Screen. Data for the wt1 strain (AID 149);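 further: 0% = growth of vehicle-treated wt1 cultures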; details: S. cerevisiae wt1 strain (SPY 50644) growth inhibition, hits give high values
How it was run: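 wt1 strain grown with compound or vehicle; inhibition taken from the growth difference.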

[3] = NCI Yeast Anticancer Drug Screen. Data for the rad50EPP+ strain (AID 151);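 further: 0% = growth of vehicle-treated control cultures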; details: S. cerevisiae rad50 mutant strain, hits give high values
How it was run: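 Genetically defined yeast (rad50EPP+, DNA damage repair alteration) is grown with compound, and inhibition of growth is expressed relative to vehicle-treated controls.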

[4] = NCI Yeast Anticancer Drug Screen. Data for the mgt1 strain (AID 153); details: S. cerevisiae mgt1 mutant growth inhibition, hits give high values
How it was run: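 In the mgt1 strain, test compounds were added and growth inhibition was determined relative to vehicle-treated controls.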

[5] = NCI Yeast Anticancer Drug Screen. Data for the rad50 strain (AID 155);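 further: 0% = growth of vehicle-only cultures of the same strain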; details: S. cerevisiae rad50 strain growth inhibition, hits give high values
How it was run: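 DNA repair mutant yeast, compound exposure, growth read-out; inhibition is taken relative to vehicle.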

[6] = NCI Yeast Anticancer Drug Screen. Data for the mec2-1 strain (AID 157); details: S. cerevisiae mec2-1 strain, hits give high values
How it was run: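 Each compound was tested on mec2-1 yeast, a strain altered in DNA damage repair or cell cycle control. Growth inhibition is reported relative to vehicle.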

[7] = NCI Yeast Anticancer Drug Screen. Data for the rad14 strain (AID 159);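 further: 0% = growth of vehicle-treated control cultures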; details: S. cerevisiae rad14 strain growth inhibition, hits give high values
How it was run: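 DNA repair-defective yeast, compound-exposed; % growth inhibition derived by comparison with vehicle-treated controls.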

[8] = NCI Yeast Anticancer Drug Screen. Data for the CLN2oe strain (AID 163);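 further: 0% = growth of vehicle-only control cultures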; details: S. cerevisiae CLN2oe strain, hits give high values
How it was run: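 First, the altered yeast strain was treated with each compound; second, its growth was measured; finally, inhibition was derived by comparison with vehicle controls.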

[9] = NCI Yeast Anticancer Drug Screen. Data for the cln2 rad14 strain (AID 165);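 further: 0% = growth equal to vehicle treated cultures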; details: S. cerevisiae cln2 rad14 strain, hits give high values
How it was run: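 Test compounds were added to cln2 rad14 yeast cultures; inhibition of growth was then determined by comparison with vehicle treatment.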

[10] = NCI Yeast Anticancer Drug Screen. Data for the bub3 strain (AID 167); details: S. cerevisiae bub3 mutant strain, hits give high values
How it was run: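 In this screen, a yeast mutant lacking normal mitotic checkpoint function is challenged with compound. Relative growth versus vehicle gives the inhibition value.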

[11] = NCI Yeast Anticancer Drug Screen. Data for the wt2 strain (AID 169);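 further: 0% = growth of vehicle-treated yeast cultures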; details: S. cerevisiae wt2 strain growth inhibition, hits give high values
How it was run: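 The panel's yeast strains carry defined changes in DNA repair or cell cycle genes. Each strain is grown with compound, and growth loss is scored relative to vehicle.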

[12] = NCI Yeast Anticancer Drug Screen. Data for the mlh1 strain (AID 171);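 further: 0% = growth of vehicle-treated control cultures of the same strain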; details: S. cerevisiae mlh1 strain growth inhibition, hits give high values
How it was run: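 Inhibition values reflect reduced yeast growth in the presence of compound, referenced to vehicle controls, using a strain chosen for its alteration in DNA repair or cell cycle control.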

[13] = NCI Yeast Anticancer Drug Screen. Data for the sgs1 strain (AID 173);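 further: 0% = growth of vehicle-only control cultures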; details: S. cerevisiae sgs1 mutant, hits give high values
How it was run: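 Vehicle-treated cultures served as reference for growth inhibition of a yeast strain altered in DNA damage repair or cell cycle control after compound exposure.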

[14] = NCI Yeast Anticancer Drug Screen. Data for the mlh1 rad18 strain (AID 175); details: S. cerevisiae mlh1 rad18 strain growth inhibition, hits give high values
How it was run: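 Inhibition values reflect reduced growth of mutant yeast versus vehicle-treated controls following compound exposure; the mutations affect DNA damage repair.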

[15] = NCI Yeast Anticancer Drug Screen. Data for the rad18 strain (AID 177); details: S. cerevisiae rad18 mutant growth inhibition, hits give high values
How it was run: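 Steps: expose repair-mutant yeast to compound; measure growth; express as inhibition relative to vehicle control.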

[16] = at 5.0 µM (retest, dose inferred, filed as 0.5)
[17] = at 50.0 µM (retest, dose inferred, filed as 5.0)

Measured: growth inhibition

Cc1c2cccc(Sc3ccccc3)c2c2c3c(cccc13)[S+](c1ccccc1)C2 (stereo not given)
inactive: [1]; at 1.2 µM 13% | [1]; at 3.7 µM 41% | [2]; at 1.2 µM 8% | [2]; at 3.7 µM 19% | [3]; at 1.2 µM 4% | [3]; at 3.7 µM 12% | [3]; at 11.0 µM 39% | [4]; at 1.2 µM 5% | [4]; at 3.7 µM 4% | [5]; at 1.2 µM 25% | [5]; at 3.7 µM 69% | [5]; [16] 58% | [6]; at 1.2 µM 7% | [6]; at 3.7 µM 30% | [6]; [16] 28% | [7]; at 1.2 µM -1% | [7]; at 3.7 µM 17% | [8]; at 1.2 µM -3% | [8]; at 3.7 µM -1% | [9]; [16] 7% | [10]; at 1.2 µM -5% | [10]; at 3.7 µM 27% | [10]; [16] 16% | [11]; at 1.2 µM 6% | [11]; at 3.7 µM 25% | [12]; at 1.2 µM 0% | [12]; at 3.7 µM 22% | [13]; at 1.2 µM 10% | [13]; at 3.7 µM 40% | [14]; [16] 18% | [15]; at 1.2 µM 28% | [15]; at 3.7 µM 65%
active: [1]; at 11.0 µM 96% | [1]; at 33.0 µM 95% | [1]; at 100.0 µM 88% | [2]; at 11.0 µM 96% | [2]; at 33.0 µM 96% | [2]; at 100.0 µM 88% | [3]; at 33.0 µM 88% | [3]; at 100.0 µM 88% | [4]; at 11.0 µM 97% | [4]; at 33.0 µM 95% | [4]; at 100.0 µM 90% | [5]; at 11.0 µM 97% | [5]; at 33.0 µM 94% | [5]; [17] 97% | [5]; at 50.0 µM 90.9% | [5]; at 100.0 µM 82% | [6]; at 11.0 µM 98% | [6]; at 33.0 µM 95% | [6]; [17] 97% | [6]; at 50.0 µM 93.5% | [6]; at 100.0 µM 91% | [7]; at 11.0 µM 98% | [7]; at 33.0 µM 96% | [7]; at 100.0 µM 90% | [8]; at 11.0 µM 96% | [8]; at 33.0 µM 92% | [8]; at 100.0 µM 84% | [9]; [17] 96% | [9]; at 50.0 µM 93.4% | [10]; at 11.0 µM 97% | [10]; at 33.0 µM 94% | [10]; [17] 97% | [10]; at 50.0 µM 95.2% | [10]; at 100.0 µM 87% | [11]; at 11.0 µM 97% | [11]; at 33.0 µM 95% | [11]; at 100.0 µM 86% | [12]; at 11.0 µM 98% | [12]; at 33.0 µM 96% | [12]; at 100.0 µM 93% | [13]; at 11.0 µM 97% | [13]; at 33.0 µM 95% | [13]; at 100.0 µM 87% | [14]; [17] 97% | [14]; at 50.0 µM 93.3% | [15]; at 11.0 µM 97% | [15]; at 33.0 µM 95% | [15]; at 100.0 µM 83%
